Assay results: PubChem BioAssay (EPA / NIEHS)
Values joined by “and” are separate entries in the source; they are usually repeats but may differ in a detail not shown here. Identical values can stand only once. Where a structure was tested more than once in an assay, its records may differ in their call. Active and inactive are the calls of the source. Rule for the calls: active = hit-call score of the fitted dose curve at least 0.9, where 1 is the maximum; inactive = score below 0.9.

Experiments:
[1] = ATG_PXRE_CIS: Attagene CIS-FACTORIAL HepG2 Assay for human Pregnane X Receptor Element (PXRE) (AID 2282957); details: HepG2 Attagene CIS-FACTORIAL PXRE reporter, mRNA; actives raise or lower the signal
Method in brief: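 Reporter transcripts under endogenous PXR-responsive cis-regulation quantified from total RNA of transfected HepG2 cells 24 h post-dosing, via RT-PCR with fluorescent primer extension and capillary electrophoresis. Gain or loss of signal fitted against DMSO baseline.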

[2] = ATG_PPRE_CIS: Attagene CIS-FACTORIAL HepG2 Assay for human Peroxisome Proliferator-activated Response Element (PPRE) (AID 2282958); details: HepG2 PPRE cis-element reporter, Attagene transcription factor profiling; actives raise or lower the signal
Method in brief: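 HepG2 cells are transiently transfected with multiplexed cis-promoter reporter units to report endogenous PPAR activity. After 24 h dosing, reporter mRNA is read by RT-PCR and capillary electrophoresis. Fitting is bidirectional against DMSO.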

[3] = ATG_RORE_CIS: Attagene CIS-FACTORIAL HepG2 Assay for human RAR-related Orphan Receptor Element (RORE) (AID 2282959); details: HepG2 Attagene cis-factorial RORE reporter, mRNA; actives raise or lower the signal
Method in brief: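 HepG2 cells carrying transiently transfected cis-regulated reporter units; RORE-driven reporter mRNA quantified 24 h post-dosing by RT-PCR, 6-FAM primer extension, HpaI digestion and capillary electrophoresis. Bidirectional fit versus DMSO.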

[4] = ATG_Sox_CIS: Attagene CIS-FACTORIAL HepG2 Assay for human SRY-box transcription factor (SOX) (AID 2282960); details: HepG2 Attagene cis-factorial SOX reporter, mRNA; actives raise or lower the signal
Method in brief: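 HepG2 cells transiently transfected with multiple cis-regulated reporter units, then dosed for 24 h. Reporter mRNA quantified by RT-PCR, fluorescent labelling, HpaI digestion and capillary electrophoresis; bidirectional fit versus DMSO.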

[5] = target: Transcription factor Sp1 (Homo sapiens) (UniProt P08047); assay: ATG_Sp1_CIS: Attagene CIS-FACTORIAL HepG2 Assay for human Specificity Protein 1 (Sp1) (AID 2282961); details: HepG2 Sp1 cis-reporter transcription, actives raise or lower the signal
Method in brief: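 HepG2 cells transiently transfected with multiplexed cis-regulated reporter constructs, chemical exposure 24 h. Reporter mRNA quantified by RT-PCR with capillary electrophoresis; bidirectional fit relative to DMSO.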

[6] = ATG_SREBP_CIS: Attagene CIS-FACTORIAL HepG2 Assay for human Sterol Regulatory Element Binding (SREBP) (AID 2282962); details: HepG2 Attagene cis-factorial SREBP reporter, mRNA; actives raise or lower the signal
Method in brief: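 In this cis-format assay, HepG2 liver cells express reporters controlled by promoter elements responsive to native transcription factors. Exposure lasts 24 h; reporter mRNA fluorescence from capillary electrophoresis gives the signal, fitted bidirectionally against DMSO.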

[7] = target: Signal transducer and activator of transcription 3 (Homo sapiens) (UniProt P40763); assay: ATG_STAT3_CIS: Attagene CIS-FACTORIAL HepG2 Assay for human Signal Transducer and Activator of Transcription 3 (STAT3) (AID 2282963); details: HepG2, Attagene cis-factorial STAT3 reporter transcription; actives raise or lower the signal
Method in brief: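 Readout: fluorescent reporter mRNA fragments resolved by capillary electrophoresis. Setup: HepG2 transfected with MRTUs reporting endogenous transcription-factor activity, dosed 24 h. Gain or loss of signal fitted bidirectionally against DMSO control.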

[8] = ATG_TA_CIS: Attagene CIS-FACTORIAL HepG2 Assay for human TA Basal Promoter (AID 2282964); details: HepG2 Attagene CIS-factorial TA basal promoter reporter; actives raise or lower the signal
Method in brief: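 HepG2 cells transiently transfected with multiplexed cis-promoter reporter units, dosed 24 h. Reporter mRNA measured by RT-PCR, 6-FAM labelling, HpaI digestion and capillary electrophoresis; bidirectional fit versus DMSO baseline, serving as background control.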

[9] = ATG_TCF_b_cat_CIS: Attagene CIS-FACTORIAL HepG2 Assay for human T-Cell-Factor with beta-catenin (TCF/b-cat) (AID 2282965); details: HepG2 TCF/beta-catenin cis-reporter transcription, actives raise or lower the signal
Method in brief: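 HepG2, transient MRTU transfection, cis-element-driven reporters (endogenous TFs). 24 h compound exposure. Readout: reporter mRNA by RT-PCR + 6-FAM primer extension, HpaI digest, capillary electrophoresis. Gain/loss fit vs DMSO baseline.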

[10] = ATG_TAL_CIS: Attagene CIS-FACTORIAL HepG2 Assay for human TAL Basal Promoter (AID 2282966); details: HepG2 Attagene cis-factorial TAL promoter reporter; actives raise or lower the signal;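 note: background control endpoint measuring basal TAL promoter reporter mRNA not a specific factor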
Method in brief: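 Background-control endpoint: basal TAL promoter reporter transcripts in transiently transfected HepG2, measured 24 h after dosing. Read-out by RT-PCR with fluorescent primer extension and capillary electrophoresis; gain or loss of signal fitted relative to DMSO.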

Sequence of Transcription factor Sp1 (Homo sapiens) (P08047 whole entry, looked up): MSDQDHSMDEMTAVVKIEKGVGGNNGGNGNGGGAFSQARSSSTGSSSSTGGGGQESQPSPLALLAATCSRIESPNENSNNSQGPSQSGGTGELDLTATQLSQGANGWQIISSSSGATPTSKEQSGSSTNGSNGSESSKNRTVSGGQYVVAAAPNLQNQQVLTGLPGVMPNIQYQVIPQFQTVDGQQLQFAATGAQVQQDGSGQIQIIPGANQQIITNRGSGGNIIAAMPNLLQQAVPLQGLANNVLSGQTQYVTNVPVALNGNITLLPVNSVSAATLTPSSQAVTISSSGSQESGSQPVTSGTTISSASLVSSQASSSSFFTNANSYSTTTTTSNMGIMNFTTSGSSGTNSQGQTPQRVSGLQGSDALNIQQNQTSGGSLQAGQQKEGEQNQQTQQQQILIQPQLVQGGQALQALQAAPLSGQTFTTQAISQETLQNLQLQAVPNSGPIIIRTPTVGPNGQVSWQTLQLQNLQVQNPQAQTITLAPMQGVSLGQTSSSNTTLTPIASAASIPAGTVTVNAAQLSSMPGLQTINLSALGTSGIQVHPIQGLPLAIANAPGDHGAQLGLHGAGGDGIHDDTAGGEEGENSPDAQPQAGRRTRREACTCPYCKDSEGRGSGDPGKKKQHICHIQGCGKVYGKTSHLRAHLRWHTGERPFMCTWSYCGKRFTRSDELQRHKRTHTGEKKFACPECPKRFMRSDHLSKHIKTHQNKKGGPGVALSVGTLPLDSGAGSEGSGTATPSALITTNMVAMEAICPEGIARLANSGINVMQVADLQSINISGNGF
Sequence of Signal transducer and activator of transcription 3 (Homo sapiens) (P40763 whole entry, looked up, the tested form may be a part): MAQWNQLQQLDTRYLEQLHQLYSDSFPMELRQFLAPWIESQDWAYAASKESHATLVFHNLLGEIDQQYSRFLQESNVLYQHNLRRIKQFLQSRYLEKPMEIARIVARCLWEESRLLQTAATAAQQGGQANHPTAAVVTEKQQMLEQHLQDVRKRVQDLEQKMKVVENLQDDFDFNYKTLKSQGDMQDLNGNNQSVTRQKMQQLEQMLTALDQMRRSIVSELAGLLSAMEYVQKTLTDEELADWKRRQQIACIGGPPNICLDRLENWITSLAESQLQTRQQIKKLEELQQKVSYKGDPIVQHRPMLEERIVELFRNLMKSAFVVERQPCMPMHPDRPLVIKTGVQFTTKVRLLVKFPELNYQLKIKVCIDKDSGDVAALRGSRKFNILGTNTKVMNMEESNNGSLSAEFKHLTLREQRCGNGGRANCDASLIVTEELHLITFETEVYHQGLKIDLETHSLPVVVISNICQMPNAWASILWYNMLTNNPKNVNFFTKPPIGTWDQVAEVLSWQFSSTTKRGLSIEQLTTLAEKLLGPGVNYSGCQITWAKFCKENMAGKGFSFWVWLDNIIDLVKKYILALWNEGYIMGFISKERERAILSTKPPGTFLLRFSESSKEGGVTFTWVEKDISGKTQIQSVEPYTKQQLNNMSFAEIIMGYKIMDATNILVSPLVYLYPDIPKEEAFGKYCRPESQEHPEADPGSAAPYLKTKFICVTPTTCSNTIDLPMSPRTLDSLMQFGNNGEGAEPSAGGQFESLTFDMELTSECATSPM

SMILES	AC50 [1]	AC50 [2]	outcome [2]	outcome [3]	outcome [4]	outcome [5]	outcome [6]	outcome [7]	outcome [8]	outcome [9]	outcome [10]	outcome [1]	AC50 [5]	AC50 [6]	AC50 [8]	AC50 [9]	AC50 [4]	AC50 [3]
c1ccc(Nc2ccccc2)cc1	64 µM (active) and 37.5 µM (active)	20.6 µM (active)	inactive	inactive	inactive	inactive	inactive	inactive	inactive	inactive	inactive	–	–	–	–	–	–	–
CC(=O)S[C@@H]1CC2=CC(=O)CC[C@]2(C)[C@H]2CC[C@@]3(C)[C@@H](CC[C@@]34CCC(=O)O4)[C@H]12	7.65 µM (active) [middle of 4 runs]	2.4 µM (active)	inactive	inactive	inactive	inactive	inactive	–	inactive	inactive	–	inactive	26.3 µM (active) and 4.58 µM (active)	100 µM (active)	182 µM (active)	39.1 µM (active)	–	–
CC(C)CCCCCCc1ccc(O)cc1	2.88 µM (active) [middle of 4 runs]	11.1 µM (active)	inactive	inactive	inactive	inactive	inactive	–	inactive	inactive	inactive	–	19.4 µM (active) and 16.2 µM (active)	20.2 µM (active)	20.3 µM (active)	15.2 µM (active) and 16.8 µM (active) and 17.4 µM (active)	17.8 µM (active) and 17.5 µM (active)	–
CCOC(=O)C(C)Oc1ccc(Oc2cnc3cc(Cl)ccc3n2)cc1 (configuration not stated)	35.1 µM (active)	–	inactive	inactive	inactive	inactive	–	inactive	inactive	inactive	–	–	–	–	–	–	–	–
CC(C)(c1ccc(O)cc1)c1ccc(O)cc1	–	28.6 µM (active) and 38.9 µM (active) and 15 µM (active)	inactive	–	inactive	inactive	inactive	–	inactive	inactive	–	inactive	60 µM (active)	–	140 µM (active) [middle of 4 runs]	–	–	–
CN(C)C(=O)Nc1ccc(Cl)c(Cl)c1	11.4 µM (active) and 25.4 µM (active)	37 µM (active)	inactive	inactive	inactive	inactive	–	inactive	inactive	inactive	inactive	–	180 µM (active)	–	–	–	–	100 µM (active)
CCCN(CCC)c1c([N+](=O)[O-])cc(C(F)(F)F)c(N)c1[N+](=O)[O-]	1.29 µM (active)	–	inactive	inactive	inactive	–	inactive	–	inactive	inactive	inactive	–	28.9 µM (active)	–	–	–	–	–
O=C(O)C1(C(=O)Nc2ccc(Cl)cc2Cl)CC1	69.7 µM (active)	13.7 µM (active)	–	inactive	inactive	inactive	inactive	–	inactive	inactive	–	–	–	–	–	–	–	–
c1ccc2[nH]c(-c3cscn3)nc2c1	10 µM (active)	–	inactive	inactive	inactive	inactive	inactive	–	inactive	inactive	–	inactive	–	–	–	–	–	–
CSC(=O)c1cccc2nnsc12	49.4 µM (active)	–	inactive	inactive	inactive	inactive	inactive	–	inactive	inactive	–	–	–	–	–	–	–	–
S=C(S)NCCNC(=S)S.[Mn+2].[S-]C([S-])=NCCN=C([S-])[S-].[Zn+2]	13.2 µM (active) and 13 µM (active) and 12.9 µM (active)	–	–	inactive	inactive	inactive	–	–	inactive	inactive	–	inactive	–	–	–	20 µM (active) and 27.8 µM (active) and 26.9 µM (active)	16.5 µM (active) and 23 µM (active) and 22.3 µM (active)	19.6 µM (active)
C#C[C@]1(O)CC[C@H]2[C@@H]3CCC4=CC(=O)CC[C@@H]4[C@H]3CC[C@@]21CC	5.07 µM (active) [middle of 5 runs]	–	inactive	inactive	inactive	inactive	–	inactive	inactive	inactive	–	–	–	–	–	–	–	–
COC(=O)c1c(Cl)nn(C)c1S(=O)(=O)NC(=O)Nc1nc(OC)cc(OC)n1	–	–	inactive	inactive	inactive	inactive	–	inactive	inactive	inactive	inactive	inactive	–	–	–	–	–	–
COc1nc(C)nc(NC(=O)NS(=O)(=O)c2ccccc2OCCCl)n1	34.2 µM (active) and 5.58 µM (active)	–	inactive	inactive	inactive	inactive	–	inactive	inactive	inactive	inactive	–	–	–	–	–	–	–
O=C(Nc1ccc([N+](=O)[O-])cc1Cl)c1cc(Cl)ccc1O	0.426 µM (active)	–	inactive	–	inactive	–	–	inactive	inactive	inactive	inactive	–	0.7 µM (active)	0.7 µM (active)	–	–	–	1.19 µM (active)
CCC(O)=C1C(=O)CC(C(=O)O)CC1=O (configuration not stated)	–	–	inactive	inactive	inactive	inactive	inactive	–	inactive	inactive	inactive	inactive	–	–	–	–	–	–
C=CCOC(Cn1ccnc1)c1ccc(Cl)cc1Cl (configuration not stated)	4.84 µM (active)	–	inactive	inactive	inactive	inactive	–	inactive	inactive	inactive	–	–	–	6.99 µM (active)	–	–	–	–
COCCO	24.7 µM (active)	–	inactive	inactive	inactive	inactive	inactive	–	inactive	inactive	–	inactive	–	–	–	–	–	–
CCSC(=O)N(CC(C)C)CC(C)C	–	–	inactive	inactive	inactive	inactive	–	inactive	inactive	inactive	–	inactive	–	–	–	–	–	–
CC(C)(C)[C@@H](O)[C@@H](Cc1ccc(Cl)cc1)n1cncn1	13.5 µM (active)	–	inactive	inactive	inactive	inactive	inactive	inactive	inactive	inactive	inactive	–	–	–	–	–	–	–
CCCCOCCOCCOCc1cc2c(cc1CCC)OCO2	2.21 µM (active)	–	inactive	inactive	inactive	inactive	–	inactive	inactive	inactive	inactive	–	–	–	–	–	–	–
CCC(C)OC(=O)N1CCCCC1CCO (configuration not stated)	20.7 µM (active) and 15 µM (active)	–	inactive	inactive	inactive	inactive	–	inactive	inactive	inactive	–	–	–	–	–	–	–	–
O=C(c1ccc(O)cc1O)c1ccc(O)cc1O	–	28.4 µM (active)	inactive	inactive	inactive	inactive	–	–	inactive	inactive	inactive	inactive	–	–	–	53.5 µM (active)	–	–
COC(=O)c1cccc(C)c1S(=O)(=O)NC(=O)Nc1nc(OCC(F)(F)F)nc(N(C)C)n1	34.5 µM (active)	–	inactive	inactive	inactive	inactive	–	inactive	inactive	inactive	–	–	–	–	–	–	–	–
CCOC(=O)COc1cc(-n2ncc(C(F)(F)F)c(C)c2=O)c(F)cc1Cl	28.5 µM (active)	–	inactive	inactive	inactive	inactive	inactive	–	inactive	inactive	–	–	–	–	–	–	–	–
CCN(CC)C(=O)c1cccc(C)c1	40.2 µM (active)	–	inactive	inactive	inactive	inactive	–	inactive	inactive	inactive	–	inactive	–	–	–	–	–	–
